The record followed here is PubChem BioAssay (NCI).

Some test systems named below: SR leukemia; RPMI-8226 leukemia; OVCAR-8 ovarian; OVCAR-5 ovarian; OVCAR-4 ovarian; SK-OV-3 ovarian; IGROV1 ovarian; OVCAR-3 ovarian; HS 578T breast; NCI/ADR-RES ovarian.
Common to all, as to assay: NCI-60 one-dose screen, 48 h (100 = growth as untreated, 0 = no growth, -100 = all killed)
What all share (settings): 10 µM unless noted

The panel holds about 83,000 compounds, 20% with a hit somewhere; the sample as a whole holds those more often.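 Compound tested at a single concentration for 48 hours in 96-well plates; a percent growth value below 10 was scored as active.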 Unmarked numbers belong to inactive results. Activity calls are given as the source filed them.

As for `O=C1/C(=C/c2ccccn2)NC(=S)N1c1ccccc1Cl`, the growth with SR leukemia was 19.3%; in the experiment on RPMI-8226 leukemia it was 52.8%; in the experiment with OVCAR-8 ovarian, 30.4%; in the experiment on OVCAR-5 ovarian, 68.4%; with OVCAR-4 ovarian, 34.9%; in the experiment with SK-OV-3 ovarian, 111%. Besides, the growth is 46.1% in the experiment with IGROV1 ovarian, 53.7% in the experiment on OVCAR-3 ovarian, 72.5% in the experiment on HS 578T breast and 50.8% in the experiment on NCI/ADR-RES ovarian.
On to `Cc1ccc(/C=C/C(=O)c2ccc(-n3cc(CN4CCN(c5cc6c(cc5F)c(=O)c(C(=O)O)cn6C5CC5)CC4)nn3)cc2)cc1`, for which the growth in the experiment on SR leukemia was 63.2%; in the experiment on RPMI-8226 leukemia, 44.3%; with OVCAR-8 ovarian it was 62.5%; in the experiment with OVCAR-5 ovarian, 109%; in the experiment on OVCAR-4 ovarian, 94.8%; in the experiment on SK-OV-3 ovarian, 84.7%. The growth with IGROV1 ovarian was 69.9%; in the experiment on OVCAR-3 ovarian it was 96%; in the experiment on HS 578T breast, 80.5%; in the experiment with NCI/ADR-RES ovarian it was 103%.
As for `CCCCNc1nnc2n(Cc3ccccc3)c(=O)c3c4c(sc3n12)CCCC4`, the growth in the experiment on SR leukemia is 9.01% (active); in the experiment with RPMI-8226 leukemia it was 34.4%; with OVCAR-8 ovarian, 46.2%; in the experiment with OVCAR-5 ovarian, 106%; in the experiment on OVCAR-4 ovarian, 71.7%; in the experiment on SK-OV-3 ovarian it was 62.5%. Further, the growth with IGROV1 ovarian is 46.7%; in the experiment on OVCAR-3 ovarian, 49.2%; in the experiment on HS 578T breast it was 71.5%; in the experiment with NCI/ADR-RES ovarian it was 55.7%.
Consider `Cn1cc(-c2csc(-c3cn(CCCN4CCOCC4)c4ccccc34)n2)c2cccnc21`, for which the growth with SR leukemia is 58.9%; in the experiment with RPMI-8226 leukemia, 59.5%; in the experiment on OVCAR-8 ovarian it was 82.6%; in the experiment with OVCAR-5 ovarian it was 84.7%; in the experiment on OVCAR-4 ovarian, 97.8%; with SK-OV-3 ovarian, 102%. Also, the growth with IGROV1 ovarian is 98.6%; in the experiment with OVCAR-3 ovarian, 96.3%; with HS 578T breast, 88%; with NCI/ADR-RES ovarian, 91%.
For `CCN1CCN(CC(=O)Nc2ccc(-c3cn4c(n3)sc3cc(Oc5ccnc(C(=O)NC)c5)ccc34)cc2)CC1`, the growth is -16.9% (active) with SR leukemia; 59.2% in the experiment with RPMI-8226 leukemia; 92.4% with OVCAR-8 ovarian; 91.2% in the experiment on OVCAR-5 ovarian; 87.5% with OVCAR-4 ovarian; 44.8% with SK-OV-3 ovarian. Further, the growth in the experiment on IGROV1 ovarian was 84.8%; in the experiment with OVCAR-3 ovarian it was 88.8%; in the experiment with HS 578T breast it was 94%; in the experiment on NCI/ADR-RES ovarian, 89%.
For `CC[N+]1(CC)CC[N+]2(CCCC(C)CC2)CC1` (stereo not given), the growth is 106% in the experiment on SR leukemia; 99.9% with RPMI-8226 leukemia; 105% in the experiment on OVCAR-8 ovarian; 94.8% with OVCAR-5 ovarian; 111% in the experiment with OVCAR-4 ovarian; 104% with SK-OV-3 ovarian. Also, the growth was 95.6% in the experiment on IGROV1 ovarian, 111% in the experiment on OVCAR-3 ovarian, 107% with HS 578T breast and 111% with NCI/ADR-RES ovarian.
For `C#COc1cccc(Nc2ncnc3cc(NC(=O)[C@@H](C)Cl)ccc23)c1`, the growth with SR leukemia was 1.44% [6.25 µM] (active); in the experiment with RPMI-8226 leukemia, -6.79% [6.25 µM] (active); in the experiment with OVCAR-8 ovarian it was 11.9% [6.25 µM]; in the experiment on OVCAR-5 ovarian it was 25% [6.25 µM]; in the experiment on OVCAR-4 ovarian, 52.8% [6.25 µM]; in the experiment with SK-OV-3 ovarian, -5.9% [6.25 µM] (active). The growth in the experiment with IGROV1 ovarian was 8.48% [6.25 µM] (active); in the experiment with OVCAR-3 ovarian, -6.96% [6.25 µM] (active); in the experiment with HS 578T breast it was 17.4% [6.25 µM]; in the experiment on NCI/ADR-RES ovarian, 6.35% [6.25 µM] (active).
For the compound `O=S(=O)(NCCNc1nccc(-c2c(-c3ccc(F)c(O)c3)nc3sccn23)n1)c1ccc(F)cc1`, the growth in the experiment with SR leukemia was 1.25% (active); in the experiment with RPMI-8226 leukemia, 11.5%; in the experiment with OVCAR-8 ovarian, 29%; with OVCAR-5 ovarian, 67.9%; in the experiment on OVCAR-4 ovarian, 31.5%; with SK-OV-3 ovarian, 36.1%. Also, the growth was 12.2% in the experiment on IGROV1 ovarian, 39.4% with OVCAR-3 ovarian, 26.9% with HS 578T breast and 92.6% in the experiment on NCI/ADR-RES ovarian.
Regarding `O=c1c2ccccc2c(=O)c2c1sc1c(=O)c3ccc(O)cc3c(=O)c12`, the growth with SR leukemia was -16.6% (active); with RPMI-8226 leukemia, -38.6% (active); in the experiment on OVCAR-8 ovarian, -11.5% (active); in the experiment on OVCAR-5 ovarian, -74.7% (active); with OVCAR-4 ovarian it was -90.2% (active); with SK-OV-3 ovarian it was -92.1% (active). For the same compound, the growth in the experiment with IGROV1 ovarian was -24% (active); in the experiment on OVCAR-3 ovarian, -57.1% (active); in the experiment on HS 578T breast it was -5.23% (active); in the experiment with NCI/ADR-RES ovarian it was -14.1% (active).
Turning to `N#Cc1cccc(C2C3=C(COC3=O)N(CCO)c3cc4c(cc32)OCO4)c1` (stereo not given), the growth is 15.3% in the experiment with SR leukemia; 19.2% with RPMI-8226 leukemia; 35.6% in the experiment on OVCAR-8 ovarian; 69.5% in the experiment on OVCAR-5 ovarian; 70.9% in the experiment with OVCAR-4 ovarian; 23% with SK-OV-3 ovarian. The growth was 42.1% in the experiment with IGROV1 ovarian, 3.12% (active) in the experiment on OVCAR-3 ovarian, 20.2% in the experiment on HS 578T breast and 57.3% in the experiment with NCI/ADR-RES ovarian.
Consider `CCCCCCCC/C=C\CCCCCCCCOc1ccc(CC(=O)NCC[N+]2(C)CCOCC2)cc1`, for which the growth is 71.7% with SR leukemia; 66.6% in the experiment on RPMI-8226 leukemia; 73% with OVCAR-8 ovarian; 29.5% with OVCAR-5 ovarian; 97.3% with OVCAR-4 ovarian; 98.8% in the experiment with SK-OV-3 ovarian. In addition, the growth in the experiment on IGROV1 ovarian was 5.35% (active); in the experiment with OVCAR-3 ovarian, 98.1%; in the experiment on HS 578T breast, 72.5%; with NCI/ADR-RES ovarian, 104%.
